Laboratory results from PubChem BioAssay AID1346378 (National Center for Advancing Translational Sciences (NCATS), 2018).
Where “and” joins values, the source holds several entries; their conditions need not be identical. Equal values may be shown once. Among all 420,000 compounds or so, about 540 (0.13%) were called active. Rule as the data show it: active = activity change below about -50%; inconclusive = mostly about -30% to -49%; inactive = weaker than that. This excerpt belongs to a sample that is enriched for actives. Where a structure was tested more than once in an assay, its records may differ in their call.

What follows are compounds tested against Phosphatidylinositol 4-kinase type 2-alpha (Homo sapiens) (UniProt Q9BTU6) (assay: qHTS for small molecular inhibitors of PI4K2A). Settings: purified PI4K2A, ADP-Glo luminescence, 1 h; at 76.9 µM, stronger effect = lower value.
Excerpt: The phosphatidylinositol 4-phosphate (PI4P) is emerging as a key regulator of lipid transfer in ER-membrane contact sites. The four different phosphatidylinositol 4-kinase (PI4K) enzymes generate PI4P in different membrane compartments supporting distinct cellular processes many of which are crucial for the maintenance of cellular integrity but also hijacked by intracellular pathogens. The goal of this screening project is to search for small molecular inhibitors of PI4K2A based on a high throughput screening strategy.The ADP-Glo assay was used as a starting point to develop a miniaturized version for HTS applications. To implement the HTS screen, the PI4K ADP-Glotrade mark Kinase assay (Promega, V9102) was miniaturized for the 1536-well format used at NCGC.
For the robotic screening, the ADP-Glo assay using the ADP-Glotrade mark Kinase Assay kit from Promega was miniaturized and optimized on 1536-well white solid bottom plates (Greiner Bio-one). The substrate, 1.2 mM PI, prepared in the assay buffer (40mM Tris pH7.5, 20mM MgCl2, 1mM EGTA, 0.4% Triton X-100, 0.5mM DTT, 0.5mg/ml BSA) and PI4K2A enzyme, diluted also in the assay buffer to 4ug/mL, were dispensed onto the plates in equal volumes (1microl/well), pinned with 23 nL/well tested compounds or control followed by dispensation of 1microl/well 300microM ATP. The plates were incubated for one hour. Then, 2 µL/well of ADP-Glo reagent was added and incubated for 40 minutes. Next, 4microL/well of Kinase Detection Buffer was added to the plates and incubated for additional 40 minutes. All incubation steps were performed at ambient temperature. The resulting luminescence signal was measured on Viewlux plate reader (PerkinElmer). Adenosine, a partial non-specific inhibitor, was used as a positive control at 100microM final concentration to assess the assay's quality and plate-to-plate reproducibility. We also used "no enzyme" control to gauge the assay's maximal potential inhibition (IC100).
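Also: -100% = wells without enzyme as full effect.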

Chain of Phosphatidylinositol 4-kinase type 2-alpha (Homo sapiens) (Q9BTU6 whole entry, looked up): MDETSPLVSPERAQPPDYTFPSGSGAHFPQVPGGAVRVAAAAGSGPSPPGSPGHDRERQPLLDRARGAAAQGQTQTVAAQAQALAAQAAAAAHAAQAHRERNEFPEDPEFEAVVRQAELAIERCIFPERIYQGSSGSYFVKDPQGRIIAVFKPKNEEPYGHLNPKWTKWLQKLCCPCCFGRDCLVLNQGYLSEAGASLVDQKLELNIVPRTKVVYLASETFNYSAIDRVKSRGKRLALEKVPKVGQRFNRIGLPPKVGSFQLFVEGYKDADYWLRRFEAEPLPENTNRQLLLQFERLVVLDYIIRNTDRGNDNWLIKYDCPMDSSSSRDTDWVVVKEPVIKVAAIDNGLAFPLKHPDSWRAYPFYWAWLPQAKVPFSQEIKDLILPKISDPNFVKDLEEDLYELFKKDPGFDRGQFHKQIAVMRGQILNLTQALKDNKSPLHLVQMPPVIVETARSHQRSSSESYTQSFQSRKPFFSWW

Row | Structure (SMILES) | activity change, negative = inhibition
1 | CCOC(=O)c1ccc(-c2ccc(/C=C(\C#N)C(=O)Nc3ccc(OCC)cc3)o2)cc1 | -0.67% (inactive)
2 | CCc1ccc2ncc3c(-c4ccc(C)cc4)nn(CC(=O)NCc4ccccc4)c3c2c1 | 8.2% (inactive)
3 | COc1ccc(-c2cc(=O)oc3cc(OC(C)C(=O)NCC4CCC(C(=O)O)CC4)ccc23)cc1 (configuration not stated) | -0.472% (inactive)
4 | O=c1ccc2c(-c3ccccc3S(=O)(=O)O)c3ccc(O)c(O)c3oc-2c1O | -68% (active)
5 | O=C(c1ccc2c(c1)N(Cc1ccccc1)C(=O)c1ccccc1S2(=O)=O)N1CCC(Cc2ccccc2)CC1 | -3.09% (inactive)
6 | CN(C)c1cccc(C(=O)Nc2nc3ccc(S(=O)(=O)NC(C)(C)C)cc3s2)c1 | 0.225% (inactive)
7 | CCCC(=O)Nc1cc(C(=O)NCc2ccc(OC)cc2)ccc1S(=O)(=O)c1ccc(Cl)cc1 | 1.05% (inactive)
8 | COc1cccc(C(=O)NC(=O)Nc2ccc(-c3cc(C(F)(F)F)nn3-c3ccccc3)cc2)c1 | -3.82% (inactive)
9 | Cc1nonc1C(=O)N/N=C/c1ccc(O)cc1 | -107% (active)
10 | Cc1ccc(-n2ncc3c(N4CCC(C(N)=O)CC4)ncnc32)cc1 | -0.0422% (inactive)
11 | O=C(CC1Oc2ccccc2NC1=O)NCc1ccc(F)cc1 (configuration not stated) | -3.94% (inactive)
12 | CC1=NN(c2ccc(Cl)c(C(=O)O)c2)C(=O)/C1=C/c1ccc(-c2ccccc2[N+](=O)[O-])o1 | -58.6% (active)
13 | COc1ccc(Cl)cc1NC(=O)CSc1nc(=O)[nH]c2c1CCCC2 | 3.81% (inactive)
14 | COc1ccc(-c2nnc(SCC(=O)Nc3ccc(C(C)C)cc3)nc2-c2ccc(OC)c(OC)c2)cc1OC | 0.608% (inactive)
15 | Cc1[nH][nH]c(=O)c1C(c1ccc2c(c1)OCO2)c1c(C)[nH][nH]c1=O | -66.9% (active)
16 | CCCCN(C)CCCNC(=O)CN1N=C(c2ccc(OC)cc2)CCC1=O | -1.59% (inactive)
17 | O=C1CCCc2cc(S(=O)(=O)N3CCCC(C(=O)NCc4ccccc4)C3)ccc2N1 (configuration not stated) | -5.19% (inactive)
18 | COc1ccc(C2CC(=O)Nc3c2c(=O)nc2c(C)cccn32)cc1OC (configuration not stated) | -1.68% (inactive)
19 | C[C@@H]1CCC[C@H](C)N1CCCC(O)(c1ccccc1)c1ccccn1 (some centres not stated) | -1.64% (inactive)
20 | CCN1CCN(C(=O)N[C@@H](C(=O)N[C@@H]2C(=O)N3[C@@H]2SC(C)(C)[C@H]3C(=O)O)c2ccccc2)C(=O)C1=O | 2.58% (inactive)
21 | O=C(CSc1cn(CC(=O)N2CCOCC2)c2ccccc12)Nc1ccccc1 | -0.303% (inactive)
22 | CCC(C(=O)Nc1cccc(-c2nc3cccnc3s2)c1C)c1ccccc1 (configuration not stated) | 6.98% (inactive)

Row | Structure (SMILES) | activity change, negative = inhibition
23 | CC(=O)/C(C)=N/O | -0.649% (inactive)
24 | CC(C)Oc1ccc(/C=N/NC(=O)c2nnn(-c3nonc3N)c2CN(C)C2CCCCC2)cc1 | -0.0382% (inactive)
25 | CCOc1ccccc1CNC(=O)C1CCCN(S(=O)(=O)c2ccc3c(ccn3C)c2)C1 (configuration not stated) | 2.73% (inactive)
26 | O=C(O)/C(=C/c1c(C(=O)O)[nH]c2cc(Cl)cc(Cl)c12)c1ccccc1 | -3.01% (inactive)
27 | CS(=O)(=O)N1CCc2cc(C(=O)Nc3ccccc3)ccc21 | -7.3% (inactive)
28 | COc1ccccc1CNC(=O)CCn1c(=O)c2ccccc2n(CC(=O)Nc2ccc(Br)cc2F)c1=O | 2.55% (inactive)
29 | CCc1ccc(NC(=O)c2cc(S(=O)(=O)NC3CCCCCC3)ccc2F)cc1 | 1.04% (inactive)
30 | CC(C)(C)c1ccc(OCC(=O)N2CCC(c3nc4ccccc4s3)CC2)cc1 | -3.91% (inactive)
31 | CC1(C)OC[C@@H](COC(=O)CCc2ccc(OC[C@@H](O)CNCCNC(=O)N3CCOCC3)cc2)O1 | 2.53% (inactive)
32 | N#CCCN(C(=O)COC(=O)c1ccc2c(c1)OCCO2)c1ccccc1 | 3.66% (inactive)
33 | CCOCCCNC(=O)c1c(NC(=O)Cc2coc3ccc(C)cc23)sc2c1CCC2 | -1.23% (inactive)
34 | Cc1[nH][nH]c(=O)c1C(c1ccc(-c2ccc(Cl)cc2)o1)c1c(C)[nH][nH]c1=O | -14% (inactive)
35 | O=C(OCc1ccccc1)c1ccc(O)cc1 | -0.636% (inactive)
36 | CCc1ccc(/C=N/NC(=O)c2nnn(-c3nonc3N)c2CN2CCc3ccccc32)cc1 | 2.23% (inactive)
37 | CN[C@@H]1[C@@H](O)[C@@H](O[C@@H]2[C@H](O)[C@H](O[C@H]3OC(CN)=CC[C@H]3N)[C@@H](N)C[C@H]2N)OCC1(C)O (some centres not stated) | 3.62% (inactive)
38 | CC(C)Sc1oc(-c2cccs2)nc1S(=O)(=O)c1ccc(Cl)cc1 | 2.5% (inactive)
39 | COc1cccc(C(=O)c2cc3ccc(O)cc3oc2=O)c1 | -61.7% (active)
40 | Cc1ccc(S(=O)(=O)c2cn(Cc3ccccc3)c3cc(N4CCCC4)c(F)cc3c2=O)c(C)c1 | 2.36% (inactive)
41 | CCCCC12CN3CC(C)(CN(C1)C3c1ccc(O)c(OC)c1)C2=O (configuration not stated) | 0.484% (inactive)
42 | CCCCNC(=O)c1ccc2c(c1)NC(=O)C(C(C)C)N2 (configuration not stated) | -1.85% (inactive)
43 | COc1cc(/C=C/C(N)=O)cc(OC)c1OC | -0.706% (inactive)
44 | CCN(C(=O)Cn1cc(S(=O)(=O)N2CCN(c3ccccc3F)CC2)c2ccccc2c1=O)c1ccc(C)c(C)c1 | -1.44% (inactive)

Row | Structure (SMILES) | activity change, negative = inhibition
45 | COC(=O)c1nc(Cl)c(Cl)nc1N | 2.02% (inactive)
46 | COc1cccc(-c2cc(C(=O)Nc3ccc(C)cc3)[nH]n2)c1 | -3.12% (inactive)
47 | O=C(Nc1ccc(C(=O)O)c(O)c1)c1ccccc1 | -14.9% (inactive) and -50.4% (active)
48 | O=C(CSc1nnc(-c2ccccc2F)o1)Nc1cccc(C(F)(F)F)c1 | 2.53% (inactive)
49 | CCOC(=O)c1cccc(NS(=O)(=O)c2cc(-c3cnc(C)o3)ccc2OC)c1 | -9.3% (inactive)
50 | O=C1/C(=C\c2ccc([N+](=O)[O-])cc2)CS(=O)(=O)C/C1=C/c1ccc([N+](=O)[O-])cc1 | -53% (active)
51 | CSc1ccccc1N1CCN(CCCCCC(=O)NC2CCCc3ccccc32)CC1 (configuration not stated) | 3.17% (inactive)
52 | CCCCOc1ccc(C(=O)Nc2cccc(-c3nc4ccccc4o3)c2C)cc1 | -4.4% (inactive)
53 | CC(=O)c1ccc(NC(=O)COc2ccccc2-c2nc(-c3ccccc3)no2)cc1 | -0.609% (inactive)
54 | CSc1ccccc1-c1nnc(NC(=O)c2ccc3c(c2)OCCO3)o1 | 3.71% (inactive)
55 | COc1ccccc1N1CCN(C2C(=O)c3ccccc3N2C(C)=O)CC1 (configuration not stated) | 2.81% (inactive)
56 | O=C(OCCN1CCOCC1)c1cccnc1Nc1cccc(C(F)(F)F)c1 | 1.58% (inactive)
57 | O=C(NCc1ccc(F)cc1)c1ccc(Cn2c(SCc3ccc(F)cc3)nc3cccnc32)cc1 | -1.71% (inactive)
58 | Cc1ccc(CCNC(=O)c2ccc3c(c2)N(Cc2cc(C)ccc2C)C(=O)c2ccccc2S3=O)cc1 (configuration not stated) | 3.89% (inactive)
59 | O=C(Nc1ccccc1)c1ccc2c(c1)OCCCO2 | -52.6% (active)
60 | CCNC(=O)c1cnn(-c2ccccc2)c1-c1ccccc1 | 2.38% (inactive)
61 | COc1ccc2c(c1)c(C(=O)N/N=C/c1cccs1)c(C)n2C | -1.53% (inactive)
62 | CCCCOc1ccc(CN2C(=O)C(=O)c3cc(Br)cc(C)c32)cc1OC | 13% (inactive)
63 | CCOC(=O)c1[nH]c(C)c(CCC(=O)N2CCN(c3ccccc3)CC2)c1C | -2.94% (inactive)
64 | CCOC(=O)c1cc2c(=O)n3ccccc3nc2n(Cc2ccco2)c1=NC(=O)c1ccc(F)cc1 | -8.37% (inactive)
65 | CC(=O)c1ccc(NC(=O)c2nc3nc(C)cc(C(F)F)n3n2)cc1 | 0.438% (inactive)
66 | COc1cc(C(=O)Nc2ccc(-n3c(C)nc4ccccc4c3=O)cc2)cc(OC)c1OC | 6.04% (inactive)

Row | Structure (SMILES) | activity change, negative = inhibition
67 | Cc1ccc2onc(CC(=O)N3CCN(c4ccc(Cl)cc4)CC3)c2c1 | 2.89% (inactive)
68 | O=C(Cn1ccc(=O)[nH]c1=O)Nc1ccc(C(=O)O)c(O)c1 | -9.18% (inactive)
69 | COc1ccc(OCCn2cc(C(=O)C3CCCCC3)c3ccccc32)cc1 | -0.826% (inactive)
70 | O=C1Cc2cc(S(=O)(=O)Nc3ccc(OC(F)(F)F)cc3)cc3c2N1CCC3 | -2.44% (inactive)
71 | CCCCCn1c(=O)[nH]c2cc(C(=O)NCCN(C)CCCC)ccc2c1=O | 3.6% (inactive)
72 | O=C(CC1C(=O)N(c2ccccc2)C(=O)N1CCc1cccs1)Nc1ccc(F)cc1 (configuration not stated) | 3.68% (inactive)
73 | COC(=O)c1ccccc1NC(=O)c1cc(-c2ccccc2O)no1 | -2.41% (inactive)
74 | COc1cccc(/C=N/NC(=O)C(=O)N2CCCC2)c1 | -2.13% (inactive)
75 | CCCCOc1ccc(CNC(=O)c2ccc3c(c2)N(C)C(=O)C2CCCCN32)cc1 (configuration not stated) | 1.06% (inactive)
76 | CCOc1ccccc1NC(=O)Cn1c(=O)n(-c2cccc(C)c2)c(=O)c2c1c1cc(OC)ccc1n2C | 5.68% (inactive)
77 | CC(C)(C)c1ccc(C(=O)NCC(c2ccc(Cl)cc2)N2CCOCC2)cc1 (configuration not stated) | 1.67% (inactive)
78 | O=C1COc2ccc(C(=O)COC(=O)c3ccccc3Cl)cc2N1 | 1.21% (inactive)
79 | O=C(Nc1ccc(Br)cc1)c1ccc(Br)c(S(=O)(=O)NCc2ccccc2)c1 | -0.252% (inactive)
80 | COc1ccc(/C=C/c2nc(C#N)c(NCc3ccc(F)cc3)o2)cc1OC | 3.37% (inactive)
81 | CCOc1ccc(NC(=O)Cn2cc(C(=O)c3ccc(C)cc3)c(=O)c3cc4c(cc32)OCCO4)cc1 | -5.72% (inactive)
82 | CCOc1ccc(NC(=O)c2ccc(NC(=O)COC(=O)c3ccc(NC(=O)CC#N)cc3)cc2)cc1 | -84.7% (active)
83 | O=C1CSC(=S)N1/N=C/c1ccc(O)c([N+](=O)[O-])c1 | -62.1% (active)
84 | CCOC(=O)c1ccc(N2C(=O)c3[nH]nc(-c4ccccc4)c3C2c2ccc(C(C)C)cc2)cc1 (configuration not stated) | 4.25% (inactive)
85 | Cc1ccc(CNC(=O)CSc2c(C)cnc3c2c(=O)n(C)c(=O)n3C)cc1 | -1.23% (inactive)
86 | Nc1ncnc2c1cnn2C1CC(O)C(CO)O1 (configuration not stated) | -25.1% (inactive)
87 | CC(C)(C)OC(=O)N1CCC(c2c(C(=O)Nc3ccc4c(c3)OCO4)cnn2-c2ccccc2)CC1 | -3.37% (inactive)
